# Compound activity: PubChem BioAssay, Center for Chemical Genomics, University of Michigan
# Dicer processing: blocks human Dicer maturation of pre-miR-21; z-score at 25 µM; cat-ELCCA pre-miR-21 Dicer processing, chemiluminescence; hits give high values; 47,000 tested, 6% active; Q9UPY3; in the data active means z-score above about 3, passing the limit was not always enough;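 further: plate controls were vehicle for no effect and no enzyme for full effect; higher signal means more uncleaved substrate so more Dicer inhibition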
# Target sequence (Q9UPY3 whole entry, looked up): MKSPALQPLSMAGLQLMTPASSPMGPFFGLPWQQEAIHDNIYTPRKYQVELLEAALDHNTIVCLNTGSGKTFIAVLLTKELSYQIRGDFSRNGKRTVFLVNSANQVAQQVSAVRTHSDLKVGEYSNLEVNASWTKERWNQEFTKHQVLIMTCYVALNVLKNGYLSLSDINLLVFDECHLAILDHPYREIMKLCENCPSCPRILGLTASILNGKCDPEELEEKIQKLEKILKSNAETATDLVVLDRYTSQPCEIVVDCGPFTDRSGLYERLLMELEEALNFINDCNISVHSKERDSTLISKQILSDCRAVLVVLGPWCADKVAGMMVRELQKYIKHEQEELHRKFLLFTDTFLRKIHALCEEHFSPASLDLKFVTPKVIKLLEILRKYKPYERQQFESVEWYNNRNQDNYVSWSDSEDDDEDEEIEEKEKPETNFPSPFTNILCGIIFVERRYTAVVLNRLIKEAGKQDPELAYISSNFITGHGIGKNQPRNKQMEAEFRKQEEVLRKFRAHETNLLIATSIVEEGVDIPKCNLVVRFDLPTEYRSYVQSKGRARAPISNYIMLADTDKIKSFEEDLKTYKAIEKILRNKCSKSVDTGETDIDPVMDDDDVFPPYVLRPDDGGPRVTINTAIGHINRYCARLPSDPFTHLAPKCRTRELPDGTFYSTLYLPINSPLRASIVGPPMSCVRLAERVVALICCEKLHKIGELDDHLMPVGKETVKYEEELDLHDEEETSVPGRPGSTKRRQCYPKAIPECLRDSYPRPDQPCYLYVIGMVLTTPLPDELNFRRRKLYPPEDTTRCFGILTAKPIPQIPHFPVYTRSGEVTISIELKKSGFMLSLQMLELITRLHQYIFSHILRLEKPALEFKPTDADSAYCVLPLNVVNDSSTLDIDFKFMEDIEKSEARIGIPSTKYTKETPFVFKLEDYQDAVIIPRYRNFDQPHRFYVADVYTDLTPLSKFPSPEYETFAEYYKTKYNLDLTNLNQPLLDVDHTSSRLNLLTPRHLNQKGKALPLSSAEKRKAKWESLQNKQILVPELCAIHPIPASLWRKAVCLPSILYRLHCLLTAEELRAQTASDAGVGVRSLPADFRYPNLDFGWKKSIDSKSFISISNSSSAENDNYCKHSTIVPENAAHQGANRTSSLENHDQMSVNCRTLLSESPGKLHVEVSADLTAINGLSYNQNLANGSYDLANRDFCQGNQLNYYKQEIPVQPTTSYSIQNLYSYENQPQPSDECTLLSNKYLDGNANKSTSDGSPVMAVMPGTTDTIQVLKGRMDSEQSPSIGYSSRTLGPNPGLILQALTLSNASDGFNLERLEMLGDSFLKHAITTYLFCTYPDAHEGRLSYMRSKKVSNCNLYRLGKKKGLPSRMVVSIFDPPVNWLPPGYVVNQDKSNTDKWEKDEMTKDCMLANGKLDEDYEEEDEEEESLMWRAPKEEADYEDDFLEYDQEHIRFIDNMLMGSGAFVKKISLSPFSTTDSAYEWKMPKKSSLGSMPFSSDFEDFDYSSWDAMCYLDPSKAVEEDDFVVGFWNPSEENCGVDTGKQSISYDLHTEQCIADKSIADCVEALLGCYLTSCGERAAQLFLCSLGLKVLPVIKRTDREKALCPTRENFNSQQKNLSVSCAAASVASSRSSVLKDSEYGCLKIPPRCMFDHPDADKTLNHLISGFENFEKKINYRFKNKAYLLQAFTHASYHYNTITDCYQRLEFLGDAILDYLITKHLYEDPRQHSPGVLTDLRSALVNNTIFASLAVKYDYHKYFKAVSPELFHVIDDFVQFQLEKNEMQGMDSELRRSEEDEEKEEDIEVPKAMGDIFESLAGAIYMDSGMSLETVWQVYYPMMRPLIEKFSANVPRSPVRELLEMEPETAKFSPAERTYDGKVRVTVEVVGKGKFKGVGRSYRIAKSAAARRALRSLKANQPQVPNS
# The depositor's hits bear a star. The entries come from a sample that favours hits as a whole.
SMILES,Dicer processing
FC(F)(F)c1ccc(-c2nnc3ccc(NC4CC4)nn23)cc1,0.27
CCC(CO)NS(=O)(=O)c1cc(-c2nnc3c4ccccc4c(C)nn23)ccc1OC (centres undefined),2.78
Cc1ccc(C(=O)c2cc(Cl)cc(Cl)c2)c(C)c1,-3.2
Cc1ccc(S(=O)(=O)Nc2ccc(N(C)S(=O)(=O)c3ccc(C)cc3)cc2)cc1,0.4
O=C(Oc1nsnc1N1CCOCC1)N1CCCCC1,1.49
CCOc1ccc2nc(NC3=NCN(CCCN4CCOCC4)CN3)nc(C)c2c1,3.75*
Cc1nc(SCc2ccccc2)c(C#N)c(C)c1C,-4.92
C=CCN(CC=C)C(=O)c1cc(-c2ccccc2)nc2ccccc12,-1.53
COc1cscc1C(=O)NNC(=O)c1cccc(C(F)(F)F)c1,1.04
C=CCOC(=O)C1=C(C)NC2=C(C(=O)CC(C)(C)C2)C1c1cc(OC)c(OC)cc1Br (centres undefined),-0.25
N#Cc1c(C(F)(F)F)cc(-c2cccs2)n(N)c1=O,0.4
CC1(C)CC(=O)C2=C(C1)Nc1ccc3ccccc3c1C2c1ccc2c(c1)OCO2 (centres undefined),-0.4
Cc1ccn2c(=O)c(NC(=O)c3ccc(C(C)(C)C)cc3)cnc2c1,1.86
COc1ccc(N2C(=O)C3CC=C(Cl)CC3C2=O)cc1 (centres undefined),-0.6
Cc1cc(C)c(N2CC(=O)NCC2=O)c(C)c1,0.58
COc1ccc(S(=O)(=O)Nc2cc(Cl)c3oc(=O)sc3c2)cc1OC,4.32*
COc1ccc(C2NC(=O)NC2=O)cc1 (centres undefined),1.07
CC1(C)Cc2nc(N3CCOCC3)c(C#N)cc2CO1,4.17*
O=C(O)CCSc1nc2ccccc2n1Cc1ccccc1,1.4
CC12CN3CC(C)(CN(C1)C3c1ccc(F)cc1)C2 (centres undefined),0.93
Cc1cc(OC(=O)c2cccs2)c(Cl)c(C)c1Cl,-0.66
O=C(c1ccc([N+](=O)[O-])o1)N1CCN(C/C=C/c2ccccc2)CC1,-1.1
N#Cc1c(SCC(=O)Nc2cc(Cl)cc(Cl)c2)nc2c(c1/C=C\c1ccccc1)CCC2,-0.39
O=C(Nc1nc2n(n1)C(c1ccc(Cl)cc1)C=C(c1ccccc1)N2)c1cccs1 (centres undefined),1.63
O=C(Nc1ccccc1)N1CCN(c2nsc3ccccc23)CC1,0.9
SMILES,Dicer processing
c1ccc(Nc2nc(-c3ccccc3)nc3ccccc23)cc1,0.12
c1cc(-c2nc3cc4sc(-c5ccn[nH]5)nc4cc3s2)[nH]n1,3.18*
O=C(CC1CC(=O)Oc2ccccc21)Nc1nccs1 (centres undefined),3.83*
c1ccc2c(c1)NC(c1ccc3c(c1)OCCO3)n1cccc1-2 (centres undefined),2.57
CCN(CC)CCn1c(-c2ccc(OC)cc2)nc(=S)c2c1CC(C)(C)OC2,0.56
Clc1ccc(CN2C3=NCCCN3c3ccccc32)cc1,0.55
COc1ccccc1C1C(C#N)=C2N=C(N)c3ccccc3N2C2=C1C(=O)CCC2 (centres undefined),-1.01
COc1ccc(NC(=O)c2cnn3c2NC(c2ccco2)CC3C(F)(F)F)cc1OC (centres undefined),4.56*
Cc1cc2n(n1)C(c1cccc(O)c1)Nc1ccccc1-2 (centres undefined),0.25
CN(C(=O)c1cn(C)c(=O)cc1C(F)(F)F)c1ccc(Cl)cc1,-0.58
Cc1[nH]c2ccccc2c1C(=O)CN1CCOCC1,2.01
O=C(Oc1ccc2oc(=O)sc2c1)c1ccccc1Cl,7.15*
COc1cccc2c1OC(c1cccnc1)N1N=C(c3ccccc3O)CC21 (centres undefined),-0.4
COC(=O)C1CCC(=O)C(C(=O)OC)C1 (centres undefined),0.56
Oc1ccccc1C1=NN2C(C1)c1ccccc1OC2c1ccccc1 (centres undefined),2.54
O=c1[nH]cnc2c1oc1nc(-c3ccc(Cl)cc3)cc(-c3ccco3)c12,6.51*
Cc1ccc(I)c(C(=O)OCC(=O)c2ccc(Br)cc2)c1,1.22
COc1ccc(C2CC(c3ccccc3O)=NN2)cc1 (centres undefined),4.15*
COc1ccccc1NC(=O)Nc1ccccc1OC,12
COC(=O)C(C)Sc1nc(C(=O)C(F)(F)F)c2ccccn12 (centres undefined),0.04
COc1ccc(-c2c(C)oc3cc(O)cc(O)c3c2=O)cc1OC,2.04
CCOC(=O)c1nn(-c2ccccc2)c(=O)c2c(N)c(C#N)c(-c3ccco3)cc12,-3.04
CCOC(=O)c1cnn2c(C(F)F)cc(-c3ccc(C)cc3)nc12,3.53*
O=C(Cn1c(-c2cncs2)nc2ccccc21)Nc1ccc2c(c1)OCCO2,4.22*
COC(=O)C1=C(C)NC2=C(C(=O)CCC2)C1c1ccc(C(=O)OC)cc1 (centres undefined),-0.18
SMILES,Dicer processing
CC1(C)CC(=O)C2=C(C1)Nc1nonc1NC2c1ccc(O)cc1 (centres undefined),0.67
CC(=O)N[C@H]1[C@@H](OCc2ccccc2)O[C@H](CO)[C@@H](O)[C@@H]1O,-1.37
Cc1cc(C(=O)CSc2c(F)c(F)c(C(=O)O)c(F)c2F)ccc1Cl,-0.83
CCS(=O)(=O)n1nc(-c2ccc(Cl)cc2)nc1SC,2.71
CN1CCc2c(sc3c2C(=O)NC(c2cccc(O)c2)N3)C1 (centres undefined),-0.75
CS(=O)c1ccc(C(F)(F)F)cc1[N+](=O)[O-] (centres undefined),-0.89
CCC(C)NCCS(=O)(=O)c1ccc(Cl)cc1 (centres undefined),1.92
O=C1CC(c2ccsc2)c2c(n[nH]c2-c2ccccc2)N1 (centres undefined),0.3
CN(C)c1ccc(C2Nc3ccccc3O2)c(Cl)c1 (centres undefined),-0.77
Fc1ccccc1CN1CCN(Cc2c[nH]c3ccccc23)CC1,3.66*
FC(F)(F)c1cc(-c2cccc(Br)c2)nc2ncnn12,3.87*
Cc1cccc(Oc2ccc(N)cn2)c1C,-0.63
Cc1ccc(-n2cc(-c3cccs3)nc2SCc2n[nH]c(=S)n2Cc2ccccc2)cc1,5.84*
CCN(CC)C(=O)C1Sc2nnc(-c3ccccc3)n2NC1c1ccc(Cl)cc1 (centres undefined),2.2
N#CC1=C(N)Oc2n[nH]c(-c3ccccc3)c2C1c1ccc([N+](=O)[O-])s1 (centres undefined),-8.1
O=C(OCc1ccccc1)c1cnc(N2CCSCC2)nc1C(F)(F)F,-4
COc1ccc(NS(=O)(=O)c2ccc(Br)cc2)cc1,2.27
Cn1cnc([N+](=O)[O-])c1N1CCC(C(N)=O)CC1,-1.56
O=S(=O)(Nc1ccc(OCc2ccccc2)cc1)c1ccc2ccccc2c1,2.84
CSc1nn(-c2ccccc2)cc1/C(N)=N/OC(=O)Nc1ccccc1,3.67
O=C(Nc1cccs1)Nc1ccccc1N1CCOCC1,1.21
c1ccc(-c2csc(Cc3c[nH]c4ccccc34)n2)cc1,1.17
Cc1oc(-c2ccccc2)cc1C(=O)/C=C/N(C)C,1.66
Nc1nc(-c2ccccc2)cc(=O)[nH]1,0.66
Cc1onc(-c2ccccc2)c1C(=O)NNC(=O)c1ccc(-n2c(C)ccc2C)cc1,3.07*
CCCN1C(=O)C(O)(CC(=O)c2ccco2)c2ccccc21 (centres undefined),0.02
Cc1ccc(=O)n(Cc2ccc([N+](=O)[O-])cc2)n1,-0.67
COc1cccc(-c2[nH]nc(SC)c2C#N)c1,-1.61
COc1cc2c(cc1OC)CN(C(=O)CSc1nnc3ccccn13)CC2,-0.05
